# Tests used:
# Assay in all cases: PBM binding z-score (relative to random genomic background probes); higher = stronger binding; sequences stand for … in GC…GCGATTGACAGCGTAGAATGAAGG
# [1] = system: FXR:RXRa (NR concentration 270 nM, RXRa partner concentration 90 nM)
# Procedure, shortened: (§1)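 Binding buffer was PBS pH 7.4 with 2% milk, 0.02% Triton X-100, 1 mM DTT, 0.2 mg/mL BSA and 0.4 mg/ml salmon testes DNA. In it, ligand-free nuclear receptor dimers were incubated 1 h on custom Agilent 4×180K protein-binding microarrays carrying double-stranded probes. Antibodies against each partner (one per run) detected binding, and z-scores were calculated against random background probes after regression normalization of scanned fluorescence.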
# [2] = system: LXRa:RXRa (NR concentration 270 nM, RXRa partner concentration 90 nM)
# Procedure, shortened: as §1
# [3] = system: LXRa homodimer (NR concentration 270 nM)
# Procedure, shortened: as §1
# [4] = system: LXRb:RXRa (NR concentration 270 nM, RXRa partner concentration 90 nM)
# Procedure, shortened: as §1
# [5] = system: LXRb homodimer (NR concentration 270 nM)
# Procedure, shortened: as §1
# [6] = system: PPARa:RXRa (NR concentration 270 nM, RXRa partner concentration 90 nM)
# Procedure, shortened: as §1
# [7] = system: PPARg:RXRa (NR concentration 180 nM, RXRa partner concentration 90 nM)
# Procedure, shortened: as §1
# [8] = system: PPARg:RXRa 270nM:90nM, anti-RXR (NR concentration 270 nM, RXRa partner concentration 90 nM)
# Procedure, shortened: as §1
# [9] = system: PPARg:RXRa 30nM:10nM, anti-RXR (NR concentration 30 nM, RXRa partner concentration 10 nM)
# Procedure, shortened: as §1
# [10] = system: PPARg:RXRa 90nM:30nM, anti-RXR (NR concentration 90 nM, RXRa partner concentration 30 nM)
# Procedure, shortened: as §1
Sequence,PBM binding z-score [1],PBM binding z-score [2],PBM binding z-score [3],PBM binding z-score [4],PBM binding z-score [5],PBM binding z-score [6],PBM binding z-score [7],PBM binding z-score [8],PBM binding z-score [9],PBM binding z-score [10]
TCTTGTATATCAAGCAGGTTAAGAAAGCCTGAGT,0.234,0.335,0.0276,0.678,0.189,0.992,-0.217,1.47,2.86,1.86
CGTCCAAGGTCAGAGAGGTAAGTGAATGCCGAGT,4.98,3.18,0.174,2.39,-0.0952,3.93,2.19,2.66,0.414,1.42
TCTTGTAGATCAAGCAGGTTAAAAAAGCCTGAGT,0.399,0.66,0.0137,0.802,-0.381,1.05,-0.353,1.21,2.5,1.89
TAGCCTAGGACAGATCGGGCCAGTATACGCTATA,-1.33,-1.15,-0.706,-1.34,-0.794,-1.96,0.367,-0.842,-0.355,-0.623
ATATCTAGGTTAGCTGGGGTCATTCAGACTAGGC,4.62,5.44,3.33,4.64,2.06,5.23,5.59,5.22,2.61,4.47
TCGAGGAGGTTACCAATGGGGCATTCAGCTTTCT,0.893,2.72,-0.21,2.47,-0.369,2.29,0.171,1.2,1.46,1.09
TCGAGTAGGATACCAATGGGGCATTCAGCTTTCT,-0.594,-0.525,-0.966,-0.394,-0.758,-0.335,-0.0828,-0.0523,0.785,0.306
CCGACTGGGGCAGAAAAGTTACCATACCATCCGG,-0.281,-0.694,-0.371,-0.55,-1.1,-0.413,0.56,-0.294,-0.571,-0.517
TTACCTAGGTGAAAGGTCGTTGATGCACGCCTTG,3.04,2.96,0.393,2.74,-0.415,5.66,10.4,9.22,9.2,10.2
ATATGTCGGTTAAGGGTCATTCAGGTTGGTTCGC,4.54,4.44,3.12,4.03,1.48,5.44,8.83,8.47,7.13,9.33
TCATAAAGGTAAATGCTAGGTGAAAGTCCGATCT,1.41,1.31,0.158,0.935,-0.29,1.55,0.57,2.52,4.21,3.45
AGTCAAAGTTCATGTAGGTAACGTAAGATATGCT,6.48,5.94,4.83,3.65,1.37,4.9,6.75,6.37,3.09,5.61
CGTCCAAGGTCAGAGAAGTCAGTGAATGCCGAGT,4.48,2.9,0.222,2.17,-0.0616,3.73,1.89,2.54,0.704,1.5
CCTAGTTGGTGAAGGTCACACACGCTATAGGTAC,2.89,3.37,1.45,3.42,0.755,3.66,2.32,3.03,1.1,1.97
CCTACTGGGCCATCTGGTCATTGATATCAACGTT,-0.161,-0.364,-0.126,-0.0941,-0.192,0.878,1.09,2.19,0.303,1.69
AGTATTAGTTGAGACGAGGGCAACCGATAGGTTG,0.842,0.556,0.129,0.258,0.115,0.567,0.552,0.313,0.0784,0.559
ATATGTAGGTTAAGGGTCATTAAGGTTGGTTCGC,5.05,4.87,2.72,4.3,0.865,6.59,11.6,9.59,10.3,10.7
TAGCCTAGGTTATTCAGGGGCCAGTATAGAAAGC,0.502,1.27,-0.0903,1.24,0.216,0.523,0.241,-0.0507,-0.33,0.0793
AGTCAAAGTTCACTAGGTAACGTACGATTCAGCT,5.6,5.41,3.55,3.27,0.963,4.79,7.47,6.6,3.88,5.98
TGTGCTAGGTCAACGATGGTCAGCTAATCTGCTA,3.38,2.67,-0.0277,1.54,0.116,3.1,2.68,2.4,0.195,1.68
CGTCAAAGTTCATCTAAGGTAACGTAAAGCACGC,6.89,6.38,4.65,4.03,2.11,4.73,4.57,5.27,2.69,4.22
ATCTCTAGGTAAGACTCAGTCCAGTGAAGAACGC,0.392,0.554,-0.00583,-0.0175,0.668,-0.0468,0.17,0.258,0.405,0.142
CCTACTGGGCCATTCAGAGGTCCTTGATCATATG,-0.359,-0.572,-0.215,-0.597,-0.529,0.27,0.118,0.194,-0.728,-0.16

# Source: the supplement of paper PMC6555819
